The results in this text go back to ChEMBL document CHEMBL2218924, “A broad activity screen in support of a chemogenomic map for kinase signalling research and drug discovery” (Biochem J, 2013).

Test [1] deals with T1, Ephrin type-A receptor 3 (Homo sapiens) (UniProt P29320).
T1 sequence (whole entry): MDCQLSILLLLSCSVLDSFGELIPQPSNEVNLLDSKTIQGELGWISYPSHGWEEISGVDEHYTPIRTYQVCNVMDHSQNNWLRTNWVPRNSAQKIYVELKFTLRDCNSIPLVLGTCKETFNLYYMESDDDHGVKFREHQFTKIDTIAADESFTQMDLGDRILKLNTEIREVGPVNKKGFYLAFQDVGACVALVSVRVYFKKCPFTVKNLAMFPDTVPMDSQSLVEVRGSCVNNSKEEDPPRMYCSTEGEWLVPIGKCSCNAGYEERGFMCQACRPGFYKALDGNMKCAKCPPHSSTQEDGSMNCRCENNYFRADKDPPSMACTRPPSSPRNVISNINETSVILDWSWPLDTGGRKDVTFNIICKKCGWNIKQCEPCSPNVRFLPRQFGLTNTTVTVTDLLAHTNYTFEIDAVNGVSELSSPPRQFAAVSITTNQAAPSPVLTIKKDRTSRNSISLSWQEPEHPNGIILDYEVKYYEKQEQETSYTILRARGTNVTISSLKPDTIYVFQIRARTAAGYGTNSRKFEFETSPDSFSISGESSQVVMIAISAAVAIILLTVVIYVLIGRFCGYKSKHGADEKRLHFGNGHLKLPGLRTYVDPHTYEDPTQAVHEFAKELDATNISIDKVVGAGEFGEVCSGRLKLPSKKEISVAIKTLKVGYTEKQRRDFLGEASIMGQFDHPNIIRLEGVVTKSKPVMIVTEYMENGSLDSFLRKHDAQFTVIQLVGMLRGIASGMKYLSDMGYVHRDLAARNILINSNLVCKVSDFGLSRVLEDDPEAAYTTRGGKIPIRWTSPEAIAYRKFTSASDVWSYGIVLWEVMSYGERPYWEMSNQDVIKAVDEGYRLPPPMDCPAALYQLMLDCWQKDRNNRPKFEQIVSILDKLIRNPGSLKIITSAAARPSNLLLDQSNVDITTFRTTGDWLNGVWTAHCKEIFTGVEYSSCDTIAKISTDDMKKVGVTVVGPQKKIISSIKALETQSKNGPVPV
The settings on record: at 10 µM.

In test [2] the target is Ephrin type-A receptor 4 (Homo sapiens) (UniProt P54764). The settings on record: at 1 µM.
Sequence of Ephrin type-A receptor 4 (Homo sapiens) (P54764 whole entry): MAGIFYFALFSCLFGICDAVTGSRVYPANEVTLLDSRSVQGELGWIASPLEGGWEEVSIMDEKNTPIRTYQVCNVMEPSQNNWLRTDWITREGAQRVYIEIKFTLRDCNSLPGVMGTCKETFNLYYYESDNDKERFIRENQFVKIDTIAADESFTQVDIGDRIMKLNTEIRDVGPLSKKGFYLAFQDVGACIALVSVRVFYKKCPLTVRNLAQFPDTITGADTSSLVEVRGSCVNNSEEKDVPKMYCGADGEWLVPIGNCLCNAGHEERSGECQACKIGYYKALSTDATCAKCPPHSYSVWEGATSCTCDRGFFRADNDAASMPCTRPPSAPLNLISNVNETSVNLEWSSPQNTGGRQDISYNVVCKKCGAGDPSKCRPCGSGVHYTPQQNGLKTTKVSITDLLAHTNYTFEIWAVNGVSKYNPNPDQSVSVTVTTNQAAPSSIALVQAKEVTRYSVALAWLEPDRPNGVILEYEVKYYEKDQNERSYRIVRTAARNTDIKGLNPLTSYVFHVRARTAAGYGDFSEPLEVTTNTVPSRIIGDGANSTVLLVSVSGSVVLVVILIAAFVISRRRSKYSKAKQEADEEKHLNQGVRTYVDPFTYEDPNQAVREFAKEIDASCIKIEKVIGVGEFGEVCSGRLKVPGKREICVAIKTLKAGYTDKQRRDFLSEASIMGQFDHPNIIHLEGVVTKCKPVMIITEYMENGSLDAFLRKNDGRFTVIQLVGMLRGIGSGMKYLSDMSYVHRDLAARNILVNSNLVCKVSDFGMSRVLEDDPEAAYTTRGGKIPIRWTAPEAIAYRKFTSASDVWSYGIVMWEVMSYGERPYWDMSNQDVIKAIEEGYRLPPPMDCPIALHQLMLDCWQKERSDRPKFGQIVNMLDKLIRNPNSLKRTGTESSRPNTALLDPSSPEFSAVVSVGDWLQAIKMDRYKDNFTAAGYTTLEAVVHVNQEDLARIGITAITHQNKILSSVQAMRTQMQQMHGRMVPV
The target is the same in test [3]. The settings on record: at 10 µM.
Test [4] has as its target Ephrin type-A receptor 5 (Homo sapiens) (UniProt P54756). Conditions: at 1 µM; call rule not given here.
Test [5] shares this target. The settings on record: at 10 µM.
The target in test [6] is Ephrin type-A receptor 7 (Homo sapiens) (UniProt Q15375). The settings on record: at 1 µM.
Sequence of Ephrin type-A receptor 7 (Homo sapiens) (Q15375 28-998 limits assumed): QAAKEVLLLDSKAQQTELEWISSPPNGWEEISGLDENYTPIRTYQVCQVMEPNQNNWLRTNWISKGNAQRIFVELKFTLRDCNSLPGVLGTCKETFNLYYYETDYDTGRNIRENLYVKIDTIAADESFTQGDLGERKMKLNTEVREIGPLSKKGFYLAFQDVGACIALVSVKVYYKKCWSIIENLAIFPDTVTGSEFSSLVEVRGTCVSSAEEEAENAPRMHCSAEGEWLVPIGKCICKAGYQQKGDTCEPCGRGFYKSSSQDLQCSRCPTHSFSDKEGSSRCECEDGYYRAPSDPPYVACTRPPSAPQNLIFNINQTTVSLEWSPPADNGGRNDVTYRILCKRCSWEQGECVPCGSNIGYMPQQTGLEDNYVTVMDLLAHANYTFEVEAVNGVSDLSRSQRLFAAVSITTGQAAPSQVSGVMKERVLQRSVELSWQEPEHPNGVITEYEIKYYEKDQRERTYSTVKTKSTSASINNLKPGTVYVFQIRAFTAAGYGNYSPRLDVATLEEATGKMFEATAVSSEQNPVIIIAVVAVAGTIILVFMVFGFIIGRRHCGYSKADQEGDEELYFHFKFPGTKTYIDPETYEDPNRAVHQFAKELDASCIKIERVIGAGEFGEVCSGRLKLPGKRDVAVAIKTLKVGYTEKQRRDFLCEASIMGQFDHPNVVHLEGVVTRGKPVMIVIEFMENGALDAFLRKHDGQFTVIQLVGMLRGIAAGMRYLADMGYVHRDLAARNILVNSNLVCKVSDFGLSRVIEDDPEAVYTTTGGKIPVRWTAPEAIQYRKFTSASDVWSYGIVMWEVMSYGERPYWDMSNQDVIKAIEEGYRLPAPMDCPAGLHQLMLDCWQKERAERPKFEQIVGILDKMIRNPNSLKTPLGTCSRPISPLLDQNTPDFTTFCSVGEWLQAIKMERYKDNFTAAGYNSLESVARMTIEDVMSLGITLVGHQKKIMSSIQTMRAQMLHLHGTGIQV
Test [7] has the same target. Conditions: at 10 µM.
For test [8], the target named is T2, Ephrin type-A receptor 8 (Homo sapiens) (UniProt P29322).
T2 sequence (whole entry): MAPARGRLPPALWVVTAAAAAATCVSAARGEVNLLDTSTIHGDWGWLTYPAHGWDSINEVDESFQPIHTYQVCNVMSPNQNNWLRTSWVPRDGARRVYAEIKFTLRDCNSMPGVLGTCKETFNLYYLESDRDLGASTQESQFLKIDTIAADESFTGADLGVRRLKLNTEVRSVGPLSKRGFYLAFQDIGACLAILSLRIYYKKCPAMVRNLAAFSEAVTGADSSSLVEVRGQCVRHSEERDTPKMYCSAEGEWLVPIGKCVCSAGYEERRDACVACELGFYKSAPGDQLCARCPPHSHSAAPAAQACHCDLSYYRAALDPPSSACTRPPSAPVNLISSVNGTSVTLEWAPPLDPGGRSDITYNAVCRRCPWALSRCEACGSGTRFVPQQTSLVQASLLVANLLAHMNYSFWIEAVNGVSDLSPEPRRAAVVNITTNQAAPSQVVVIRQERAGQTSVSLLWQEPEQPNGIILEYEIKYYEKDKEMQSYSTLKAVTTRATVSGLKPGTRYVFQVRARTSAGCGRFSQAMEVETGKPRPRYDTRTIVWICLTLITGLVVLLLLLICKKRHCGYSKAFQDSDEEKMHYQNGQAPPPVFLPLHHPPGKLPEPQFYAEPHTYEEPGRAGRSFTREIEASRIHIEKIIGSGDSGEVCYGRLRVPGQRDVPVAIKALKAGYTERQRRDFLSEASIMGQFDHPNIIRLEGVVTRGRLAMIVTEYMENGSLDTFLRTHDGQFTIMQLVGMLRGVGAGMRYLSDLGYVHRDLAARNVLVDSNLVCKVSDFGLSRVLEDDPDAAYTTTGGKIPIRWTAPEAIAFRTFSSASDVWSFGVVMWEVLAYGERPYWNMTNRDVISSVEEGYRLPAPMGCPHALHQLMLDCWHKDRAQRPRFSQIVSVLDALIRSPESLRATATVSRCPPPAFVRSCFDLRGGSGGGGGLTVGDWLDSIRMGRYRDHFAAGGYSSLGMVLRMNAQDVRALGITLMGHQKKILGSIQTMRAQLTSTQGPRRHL
Conditions: at 1 µM.

Test [9] concerns the target T2, Ephrin type-A receptor 8 (Homo sapiens). Conditions: at 10 µM.
Test [10] deals with T3, Ephrin type-B receptor 1 (Homo sapiens) (UniProt P54762).
T3 sequence (whole entry): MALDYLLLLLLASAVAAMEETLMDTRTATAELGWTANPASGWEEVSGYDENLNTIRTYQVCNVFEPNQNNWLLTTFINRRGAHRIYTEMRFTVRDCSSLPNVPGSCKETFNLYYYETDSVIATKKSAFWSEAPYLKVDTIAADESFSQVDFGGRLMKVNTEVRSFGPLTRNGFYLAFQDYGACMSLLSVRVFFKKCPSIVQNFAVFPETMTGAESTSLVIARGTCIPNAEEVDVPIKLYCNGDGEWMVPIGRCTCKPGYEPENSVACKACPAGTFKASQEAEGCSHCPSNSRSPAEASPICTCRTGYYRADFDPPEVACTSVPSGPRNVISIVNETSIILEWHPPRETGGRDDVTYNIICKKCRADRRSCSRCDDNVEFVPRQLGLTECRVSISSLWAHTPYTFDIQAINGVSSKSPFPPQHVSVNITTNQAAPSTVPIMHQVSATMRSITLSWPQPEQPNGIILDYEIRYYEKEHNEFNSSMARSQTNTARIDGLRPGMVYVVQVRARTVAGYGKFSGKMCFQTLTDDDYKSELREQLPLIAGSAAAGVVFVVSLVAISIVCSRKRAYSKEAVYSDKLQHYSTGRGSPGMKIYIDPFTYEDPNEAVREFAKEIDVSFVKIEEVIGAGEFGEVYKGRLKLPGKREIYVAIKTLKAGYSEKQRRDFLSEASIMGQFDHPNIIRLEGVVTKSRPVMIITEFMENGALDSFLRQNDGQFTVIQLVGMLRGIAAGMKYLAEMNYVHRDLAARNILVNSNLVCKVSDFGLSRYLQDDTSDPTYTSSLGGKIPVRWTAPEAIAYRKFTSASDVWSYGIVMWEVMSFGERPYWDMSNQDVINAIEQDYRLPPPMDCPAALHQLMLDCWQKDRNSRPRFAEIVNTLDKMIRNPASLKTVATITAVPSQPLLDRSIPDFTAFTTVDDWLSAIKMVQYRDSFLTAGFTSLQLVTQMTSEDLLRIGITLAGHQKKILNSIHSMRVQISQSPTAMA
The settings on record: at 10 µM.

The target in test [11] is T4, Ephrin type-B receptor 2 (Homo sapiens) (UniProt P29323).
T4 sequence (whole entry): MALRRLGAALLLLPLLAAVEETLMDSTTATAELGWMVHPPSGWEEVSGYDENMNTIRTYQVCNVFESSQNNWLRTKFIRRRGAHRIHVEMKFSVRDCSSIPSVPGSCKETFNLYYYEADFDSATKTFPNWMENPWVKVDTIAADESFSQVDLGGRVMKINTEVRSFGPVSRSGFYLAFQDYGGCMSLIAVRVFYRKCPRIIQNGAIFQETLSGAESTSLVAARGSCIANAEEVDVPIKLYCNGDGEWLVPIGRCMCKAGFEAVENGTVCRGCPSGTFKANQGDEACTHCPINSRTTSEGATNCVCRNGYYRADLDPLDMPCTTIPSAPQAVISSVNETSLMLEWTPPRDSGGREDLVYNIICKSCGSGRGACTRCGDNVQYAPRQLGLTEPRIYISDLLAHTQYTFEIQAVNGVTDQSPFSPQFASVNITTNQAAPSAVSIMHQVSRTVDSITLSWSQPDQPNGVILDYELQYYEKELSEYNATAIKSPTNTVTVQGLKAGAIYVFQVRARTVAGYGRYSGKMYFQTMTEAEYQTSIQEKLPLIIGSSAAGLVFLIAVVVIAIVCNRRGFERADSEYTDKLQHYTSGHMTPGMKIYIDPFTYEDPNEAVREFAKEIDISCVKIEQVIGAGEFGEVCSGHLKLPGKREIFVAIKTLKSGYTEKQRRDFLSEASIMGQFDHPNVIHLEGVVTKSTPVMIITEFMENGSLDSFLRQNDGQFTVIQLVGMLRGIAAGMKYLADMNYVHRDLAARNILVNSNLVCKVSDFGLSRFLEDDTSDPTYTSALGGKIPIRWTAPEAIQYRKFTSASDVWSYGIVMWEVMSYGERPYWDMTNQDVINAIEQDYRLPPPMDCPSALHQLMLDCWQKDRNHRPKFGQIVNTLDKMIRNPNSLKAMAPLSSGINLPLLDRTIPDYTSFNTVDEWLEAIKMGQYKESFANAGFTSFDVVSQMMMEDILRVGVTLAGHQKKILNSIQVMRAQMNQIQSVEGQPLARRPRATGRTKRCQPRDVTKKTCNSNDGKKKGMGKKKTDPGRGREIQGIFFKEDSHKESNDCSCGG
The settings on record: at 1 µM.

Test [12] has as its target T4, Ephrin type-B receptor 2 (Homo sapiens). The settings on record: at 10 µM.
The target in test [13] is T5, Ephrin type-B receptor 3 (Homo sapiens) (UniProt P54753).
T5 sequence (whole entry): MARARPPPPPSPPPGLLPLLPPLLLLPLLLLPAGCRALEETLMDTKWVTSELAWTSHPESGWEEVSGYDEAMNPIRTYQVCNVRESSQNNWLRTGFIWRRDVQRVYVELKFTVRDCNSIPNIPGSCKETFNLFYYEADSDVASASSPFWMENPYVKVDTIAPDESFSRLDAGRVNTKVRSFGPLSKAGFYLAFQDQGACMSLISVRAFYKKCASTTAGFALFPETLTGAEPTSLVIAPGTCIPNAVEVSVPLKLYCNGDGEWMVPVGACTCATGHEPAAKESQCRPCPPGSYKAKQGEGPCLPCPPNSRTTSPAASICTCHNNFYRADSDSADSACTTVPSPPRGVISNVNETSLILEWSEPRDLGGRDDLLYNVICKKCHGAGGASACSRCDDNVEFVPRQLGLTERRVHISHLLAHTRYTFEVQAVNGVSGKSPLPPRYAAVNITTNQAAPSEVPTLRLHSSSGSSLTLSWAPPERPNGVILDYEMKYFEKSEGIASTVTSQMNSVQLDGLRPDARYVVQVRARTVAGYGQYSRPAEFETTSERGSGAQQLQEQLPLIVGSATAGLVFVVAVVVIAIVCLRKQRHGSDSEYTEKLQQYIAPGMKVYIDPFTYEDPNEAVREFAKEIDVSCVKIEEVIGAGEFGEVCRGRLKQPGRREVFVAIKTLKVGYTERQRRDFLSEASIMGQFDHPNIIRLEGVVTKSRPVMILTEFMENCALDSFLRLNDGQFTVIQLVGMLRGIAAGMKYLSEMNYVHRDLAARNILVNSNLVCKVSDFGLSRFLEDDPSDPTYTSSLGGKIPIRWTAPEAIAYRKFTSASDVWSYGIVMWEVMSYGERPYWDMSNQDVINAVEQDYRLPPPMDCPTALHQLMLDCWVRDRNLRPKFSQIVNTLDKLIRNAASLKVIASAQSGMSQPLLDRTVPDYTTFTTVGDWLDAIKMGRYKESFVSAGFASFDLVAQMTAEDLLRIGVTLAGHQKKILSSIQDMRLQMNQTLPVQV
Conditions: at 1 µM.

The target of test [14] is T5, Ephrin type-B receptor 3 (Homo sapiens). Conditions: at 10 µM.
The target in test [15] is T6, Ephrin type-B receptor 4 (Homo sapiens) (UniProt P54760).
T6 sequence (whole entry): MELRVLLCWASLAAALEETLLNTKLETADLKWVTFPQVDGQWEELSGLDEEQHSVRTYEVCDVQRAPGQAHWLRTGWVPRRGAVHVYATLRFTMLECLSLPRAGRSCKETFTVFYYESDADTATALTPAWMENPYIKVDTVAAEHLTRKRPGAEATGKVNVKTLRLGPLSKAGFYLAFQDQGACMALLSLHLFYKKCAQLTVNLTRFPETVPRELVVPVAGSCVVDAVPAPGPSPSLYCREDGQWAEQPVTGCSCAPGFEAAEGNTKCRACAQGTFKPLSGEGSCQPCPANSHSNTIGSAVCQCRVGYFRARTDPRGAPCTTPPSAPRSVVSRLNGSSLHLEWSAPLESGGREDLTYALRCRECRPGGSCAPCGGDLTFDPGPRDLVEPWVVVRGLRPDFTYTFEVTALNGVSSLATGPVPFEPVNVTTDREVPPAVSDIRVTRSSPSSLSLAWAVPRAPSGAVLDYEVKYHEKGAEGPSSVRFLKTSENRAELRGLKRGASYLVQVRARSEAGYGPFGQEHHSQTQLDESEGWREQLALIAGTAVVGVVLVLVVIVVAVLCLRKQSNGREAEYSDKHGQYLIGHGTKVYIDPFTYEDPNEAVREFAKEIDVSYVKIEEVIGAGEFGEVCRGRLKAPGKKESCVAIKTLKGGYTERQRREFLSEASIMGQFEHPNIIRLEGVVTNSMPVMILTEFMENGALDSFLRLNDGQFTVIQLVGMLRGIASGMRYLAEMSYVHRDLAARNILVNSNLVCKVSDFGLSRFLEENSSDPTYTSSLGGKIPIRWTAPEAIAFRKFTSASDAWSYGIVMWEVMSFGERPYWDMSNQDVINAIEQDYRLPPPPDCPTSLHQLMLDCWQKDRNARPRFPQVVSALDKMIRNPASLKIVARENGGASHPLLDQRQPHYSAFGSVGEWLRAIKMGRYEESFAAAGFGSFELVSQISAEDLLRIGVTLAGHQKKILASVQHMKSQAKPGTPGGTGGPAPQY
The settings on record: at 1 µM.

Test [16] concerns the target Receptor tyrosine-protein kinase erbB-4 (Homo sapiens) (UniProt Q15303). The settings on record: at 1 µM.
Test [17] has the same target. The settings on record: at 10 µM.
Test [18] has as its target Focal adhesion kinase 1 (Homo sapiens) (UniProt Q05397). The settings on record: at 1 µM.

Sequence of Receptor tyrosine-protein kinase erbB-4 (Homo sapiens) (Q15303 whole entry): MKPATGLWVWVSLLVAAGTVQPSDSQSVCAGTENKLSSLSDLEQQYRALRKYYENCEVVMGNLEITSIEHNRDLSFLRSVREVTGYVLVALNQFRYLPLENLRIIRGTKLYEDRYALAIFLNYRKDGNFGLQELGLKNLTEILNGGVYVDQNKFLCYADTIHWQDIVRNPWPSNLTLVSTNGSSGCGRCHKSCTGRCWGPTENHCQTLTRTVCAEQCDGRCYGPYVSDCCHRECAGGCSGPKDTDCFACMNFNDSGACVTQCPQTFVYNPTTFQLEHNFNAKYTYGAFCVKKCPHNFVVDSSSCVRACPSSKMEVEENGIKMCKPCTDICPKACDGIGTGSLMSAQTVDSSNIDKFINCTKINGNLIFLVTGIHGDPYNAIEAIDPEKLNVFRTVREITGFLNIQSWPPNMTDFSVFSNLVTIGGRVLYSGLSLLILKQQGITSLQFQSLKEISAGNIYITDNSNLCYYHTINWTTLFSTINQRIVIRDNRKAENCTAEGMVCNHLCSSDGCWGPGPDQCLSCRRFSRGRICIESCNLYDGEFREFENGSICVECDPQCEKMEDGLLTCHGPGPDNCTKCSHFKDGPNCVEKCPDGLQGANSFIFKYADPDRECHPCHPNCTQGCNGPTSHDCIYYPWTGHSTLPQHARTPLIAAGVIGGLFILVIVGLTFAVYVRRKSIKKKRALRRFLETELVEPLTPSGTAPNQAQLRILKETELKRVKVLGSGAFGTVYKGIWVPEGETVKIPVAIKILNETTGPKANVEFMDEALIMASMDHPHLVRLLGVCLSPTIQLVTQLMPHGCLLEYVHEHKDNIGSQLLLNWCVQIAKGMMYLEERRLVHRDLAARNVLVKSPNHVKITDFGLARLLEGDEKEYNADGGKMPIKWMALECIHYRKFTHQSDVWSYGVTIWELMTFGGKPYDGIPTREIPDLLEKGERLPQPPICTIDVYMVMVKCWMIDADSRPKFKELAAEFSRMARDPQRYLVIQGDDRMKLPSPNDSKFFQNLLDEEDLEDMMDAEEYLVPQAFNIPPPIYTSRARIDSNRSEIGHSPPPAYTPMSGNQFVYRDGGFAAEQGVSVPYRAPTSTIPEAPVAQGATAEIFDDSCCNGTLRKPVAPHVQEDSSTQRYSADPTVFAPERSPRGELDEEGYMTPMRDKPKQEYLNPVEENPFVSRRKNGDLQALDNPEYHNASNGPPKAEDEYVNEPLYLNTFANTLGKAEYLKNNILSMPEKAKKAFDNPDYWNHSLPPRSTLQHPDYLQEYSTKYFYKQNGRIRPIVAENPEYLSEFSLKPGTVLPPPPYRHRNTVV
Sequence of Ephrin type-A receptor 5 (Homo sapiens) (P54756 whole entry): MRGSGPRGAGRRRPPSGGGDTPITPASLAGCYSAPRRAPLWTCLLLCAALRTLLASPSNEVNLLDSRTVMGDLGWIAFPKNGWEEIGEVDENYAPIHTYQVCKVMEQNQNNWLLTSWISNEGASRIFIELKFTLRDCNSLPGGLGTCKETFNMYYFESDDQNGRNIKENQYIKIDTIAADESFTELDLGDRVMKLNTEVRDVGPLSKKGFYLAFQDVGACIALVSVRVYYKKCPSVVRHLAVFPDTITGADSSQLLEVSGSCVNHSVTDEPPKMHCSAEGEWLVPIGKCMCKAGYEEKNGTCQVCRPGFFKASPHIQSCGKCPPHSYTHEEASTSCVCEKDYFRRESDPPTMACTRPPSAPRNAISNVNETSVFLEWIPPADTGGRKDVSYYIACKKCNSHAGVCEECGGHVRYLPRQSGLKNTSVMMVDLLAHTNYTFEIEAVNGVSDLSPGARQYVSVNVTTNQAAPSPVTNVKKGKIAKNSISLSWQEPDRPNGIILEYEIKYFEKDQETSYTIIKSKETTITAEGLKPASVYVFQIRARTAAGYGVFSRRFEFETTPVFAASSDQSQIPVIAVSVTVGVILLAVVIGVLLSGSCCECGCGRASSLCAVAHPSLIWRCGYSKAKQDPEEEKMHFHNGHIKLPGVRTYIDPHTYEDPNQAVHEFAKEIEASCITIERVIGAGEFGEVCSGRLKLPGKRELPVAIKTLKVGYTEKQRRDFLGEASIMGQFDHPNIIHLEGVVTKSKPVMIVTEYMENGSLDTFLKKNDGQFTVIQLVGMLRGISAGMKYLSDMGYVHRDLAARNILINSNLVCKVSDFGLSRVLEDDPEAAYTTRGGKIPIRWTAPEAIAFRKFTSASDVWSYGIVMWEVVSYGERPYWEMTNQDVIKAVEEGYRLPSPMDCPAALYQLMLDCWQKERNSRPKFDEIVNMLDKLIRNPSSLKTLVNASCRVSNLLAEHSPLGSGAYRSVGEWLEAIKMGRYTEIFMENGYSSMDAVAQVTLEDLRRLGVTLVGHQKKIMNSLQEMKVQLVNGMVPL

For the compound `O=C(CCCc1ccc(-c2ccccc2F)cc1)Nc1ccc(O)cc1`, the residual activity (usually the signal under treatment as a percentage of the control signal) came to 111% in [1]; 108% in test [2]; 96% in test [3]; 111% in [4]; 106% in test [5]; 102% in test [6]. Besides, the residual activity came to 104% in test [7]; 103% in test [8]; 94% in test [9]; 98% in [10]; 107% in test [11]; 112% in test [12]. Further, the residual activity in [13] is 109% (inactive); in [14] it was 97%; in test [15] it was 93%; in test [16] it was 111%; in test [17], 127%; in test [18], 105%.
